Experimental data: PubChem BioAssay (NCI)
This is part of a sample that, as a whole, favours compounds with a hit. Of some 83,000 tested, about 20% had one in any assay.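 Testing used 96-well plates and a 48-hour single-concentration exposure. Example: -40 means 40% of the starting cells died.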 Active and inactive are the calls of the source. How the source made its calls: active means growth percent below 10; inactive means the rest.

Key:
Assay in all cases: NCI-60 one-dose screen, 48 h (100 = growth as untreated, 0 = no growth, -100 = all killed)
Conditions in all cases: 10 µM unless noted
NCI-H23 lung = tested on: NCI-H23 lung
NCI-H226 lung = tested on: NCI-H226 lung
NCI-H322M lung = tested on: NCI-H322M lung
HOP-62 NSCLC = tested on: HOP-62 NSCLC
NCI-H460 lung = tested on: NCI-H460 lung
HOP-92 NSCLC = tested on: HOP-92 NSCLC
NCI-H522 lung = tested on: NCI-H522 lung
A549/ATCC NSCLC = tested on: A549/ATCC NSCLC
786-0 renal = tested on: 786-0 renal
COLO 205 colon = tested on: COLO 205 colon
DU-145 prostate = tested on: DU-145 prostate
K-562 leukemia = tested on: K-562 leukemia
MALME-3M melanoma = tested on: MALME-3M melanoma
MDA-MB-231 breast = tested on: MDA-MB-231 breast
RXF 393 renal = tested on: RXF 393 renal
SF-268 CNS = tested on: SF-268 CNS
SF-295 CNS = tested on: SF-295 CNS
SF-539 CNS = tested on: SF-539 CNS
UACC-257 melanoma = tested on: UACC-257 melanoma
M14 melanoma = tested on: M14 melanoma

Measured: growth

FC(F)(F)c1ccc(/C=N/Nc2nnc3n2N=C(c2ccc(Cl)cc2)CS3)cc1
inactive: NCI-H23 lung 64.8% | NCI-H226 lung 20.7% | NCI-H322M lung 60.9% | HOP-62 NSCLC 16.4% | NCI-H460 lung 43.9% | NCI-H522 lung 58.1% | A549/ATCC NSCLC 51.7% | 786-0 renal 27.6% | COLO 205 colon 89.3% | DU-145 prostate 53.7% | K-562 leukemia 80.9% | MALME-3M melanoma 16.3% | MDA-MB-231 breast 56.2% | SF-268 CNS 36.8% | SF-295 CNS 47.6% | SF-539 CNS 54.8% | UACC-257 melanoma 46.9% | M14 melanoma 74.4%
active: HOP-92 NSCLC 3.52% | RXF 393 renal 3.04%

O=C(CI)NCCNc1cccc2c(S(=O)(=O)O)cccc12
inactive: NCI-H23 lung 95.1% | NCI-H226 lung 103% | NCI-H322M lung 98% | HOP-62 NSCLC 107% | NCI-H460 lung 105% | HOP-92 NSCLC 102% | NCI-H522 lung 107% | A549/ATCC NSCLC 110% | 786-0 renal 101% | COLO 205 colon 105% | DU-145 prostate 96.3% | K-562 leukemia 110% | MALME-3M melanoma 103% | MDA-MB-231 breast 93.5% | RXF 393 renal 101% | SF-268 CNS 93.3% | SF-295 CNS 98.5% | SF-539 CNS 105% | UACC-257 melanoma 108% | M14 melanoma 98.4%

N#Cc1nc(-c2ccc(Cl)cc2)cc(-c2ccc(Nc3nc(N4CCCCC4)nc(N4CCCCC4)n3)cc2)c1N
inactive: NCI-H23 lung 92.1% | NCI-H226 lung 71.2% | NCI-H322M lung 109% | HOP-62 NSCLC 94.8% | NCI-H460 lung 104% | HOP-92 NSCLC 101% | NCI-H522 lung 96.9% | A549/ATCC NSCLC 106% | 786-0 renal 103% | COLO 205 colon 113% | DU-145 prostate 105% | K-562 leukemia 105% | MALME-3M melanoma 107% | MDA-MB-231 breast 114% | RXF 393 renal 115% | SF-268 CNS 101% | SF-295 CNS 101% | SF-539 CNS 103% | UACC-257 melanoma 105% | M14 melanoma 104%

COc1cc(C2CC(c3cccc(Nc4ccnc5cc(Cl)ccc45)c3)=NN2c2ccccc2)cc(OC)c1OC (stereo not given)
inactive: NCI-H23 lung 79.5% | NCI-H226 lung 82.1% | NCI-H322M lung 87% | HOP-62 NSCLC 82.3% | NCI-H460 lung 71.1% | HOP-92 NSCLC 33.3% | NCI-H522 lung 53.8% | A549/ATCC NSCLC 76.2% | 786-0 renal 88% | COLO 205 colon 92.2% | DU-145 prostate 68.9% | K-562 leukemia 14% | MALME-3M melanoma 64.3% | MDA-MB-231 breast 77.7% | RXF 393 renal 93.1% | SF-268 CNS 63.2% | SF-295 CNS 31.5% | SF-539 CNS 80.7% | UACC-257 melanoma 80.1% | M14 melanoma 34.7%

CC(C)NCCCCCNc1cc(O)cc2cccnc12
inactive: NCI-H23 lung 45.7% | NCI-H226 lung 92.1% | NCI-H322M lung 56.9% | HOP-62 NSCLC 71.5% | NCI-H460 lung 105% | NCI-H522 lung 86.5% | A549/ATCC NSCLC 123% | 786-0 renal 70.1% | DU-145 prostate 93.2% | K-562 leukemia 67.6% | MALME-3M melanoma 23.8% | MDA-MB-231 breast 26.6% | RXF 393 renal 74.7% | SF-268 CNS 89.2% | SF-295 CNS 77.4% | SF-539 CNS 71.5% | UACC-257 melanoma 111% | M14 melanoma 88.2%
active: HOP-92 NSCLC -8.76% | COLO 205 colon -36.3%

FC1(F)CCN(Cc2c[nH]c3cc(Cl)ccc23)C[C@H]1CCc1ccccc1
inactive: NCI-H23 lung 67.7% | NCI-H226 lung 43.5% | NCI-H322M lung 84.3% | HOP-62 NSCLC 46.1% | NCI-H460 lung 42.8% | HOP-92 NSCLC 37.3% | NCI-H522 lung 67.6% | A549/ATCC NSCLC 43% | 786-0 renal 66.9% | COLO 205 colon 69.5% | DU-145 prostate 65% | K-562 leukemia 31.4% | MALME-3M melanoma 77.1% | MDA-MB-231 breast 68.9% | RXF 393 renal 64.3% | SF-268 CNS 72.1% | SF-295 CNS 54.5% | SF-539 CNS 88.6% | UACC-257 melanoma 53.2% | M14 melanoma 60%

Nc1cc2nc3ccccc3oc-2cc1=O
inactive: NCI-H226 lung 67.4% | NCI-H322M lung 108% | HOP-62 NSCLC 25.4% | HOP-92 NSCLC 112% | 786-0 renal 81.9% | K-562 leukemia 10.6% | MDA-MB-231 breast 59.8% | RXF 393 renal 81.1% | SF-268 CNS 38.5% | UACC-257 melanoma 31.7%
active: NCI-H23 lung -33.2% | NCI-H460 lung -28.7% | NCI-H522 lung -16.5% | A549/ATCC NSCLC -42.4% | COLO 205 colon -74.9% | DU-145 prostate -97.1% | MALME-3M melanoma -45.8% | SF-295 CNS -11.1% | SF-539 CNS -20% | M14 melanoma -83.6%

Cc1cc(C)c2c(n1)sc1c(Nc3ccc(Cl)cc3Cl)ncnc12
active: HOP-62 NSCLC 2.53% | NCI-H460 lung 9.44% | SF-539 CNS 4.9% | M14 melanoma -34.3%
inactive: NCI-H23 lung 19% | NCI-H226 lung 36.2% | NCI-H322M lung 43.9% | HOP-92 NSCLC 36.2% | NCI-H522 lung 30.5% | A549/ATCC NSCLC 26.2% | 786-0 renal 10.9% | COLO 205 colon 23.3% | DU-145 prostate 20.3% | K-562 leukemia 42.9% | MALME-3M melanoma 53.4% | MDA-MB-231 breast 58.7% | RXF 393 renal 28.8% | SF-268 CNS 17.9% | SF-295 CNS 14.3% | UACC-257 melanoma 36.4%

O=C1Cc2c([nH]c3ccc([N+](=O)[O-])cc23)-c2ccccc2N1
active: NCI-H23 lung 2.05% | NCI-H460 lung 6.76% | HOP-92 NSCLC -17.1% | NCI-H522 lung 0.987% | 786-0 renal 7.56% | COLO 205 colon -58.1% | DU-145 prostate 4.56% | K-562 leukemia 3.25% | MALME-3M melanoma 8.75% | SF-539 CNS -37%
inactive: NCI-H226 lung 27.1% | NCI-H322M lung 18.3% | HOP-62 NSCLC 17.8% | A549/ATCC NSCLC 18.5% | MDA-MB-231 breast 29.6% | RXF 393 renal 16% | SF-268 CNS 10.8% | SF-295 CNS 18.7% | UACC-257 melanoma 17.3% | M14 melanoma 16.8%

COc1cccc2nc(Nc3cccc(NC(=O)c4ccc(N5CCN(C)CC5)c(C(F)(F)F)c4)c3)ccc12
inactive: NCI-H23 lung 62.6% | NCI-H226 lung 43.2% | NCI-H322M lung 42.6% | HOP-62 NSCLC 18.2% | HOP-92 NSCLC 13% | A549/ATCC NSCLC 25.3% | DU-145 prostate 29.4% | MDA-MB-231 breast 29.5% | SF-268 CNS 35.5% | M14 melanoma 10.1%
active: NCI-H460 lung -9.94% | NCI-H522 lung -14.2% | 786-0 renal -57.8% | COLO 205 colon -59.2% | K-562 leukemia -49.1% | MALME-3M melanoma -10.5% | RXF 393 renal -2.23% | SF-295 CNS -0.464% | SF-539 CNS -27.9% | UACC-257 melanoma -21.9%

O=C(/C=C/c1cn(-c2ccccc2)nc1-c1cccc(Nc2ccnc3cc(Cl)ccc23)c1)c1ccc2c(c1)OCO2
inactive: NCI-H23 lung 101% | NCI-H226 lung 99.1% | NCI-H322M lung 86.2% | HOP-62 NSCLC 107% | NCI-H460 lung 102% | HOP-92 NSCLC 88.1% | NCI-H522 lung 127% | A549/ATCC NSCLC 93.4% | 786-0 renal 99.8% | COLO 205 colon 102% | DU-145 prostate 76.8% | K-562 leukemia 66.8% | MALME-3M melanoma 38% | MDA-MB-231 breast 72.7% | RXF 393 renal 95.2% | SF-268 CNS 89.7% | SF-295 CNS 115% | SF-539 CNS 95.7% | UACC-257 melanoma 95% | M14 melanoma 111%

NC(=O)Nc1ccc2ncnc(Nc3cccc(O)c3)c2c1
inactive: NCI-H23 lung 100% | NCI-H226 lung 102% | NCI-H322M lung 83.5% | HOP-62 NSCLC 92.8% | NCI-H460 lung 108% | HOP-92 NSCLC 78% | NCI-H522 lung 102% | A549/ATCC NSCLC 93.5% | 786-0 renal 92.6% | COLO 205 colon 94.7% | DU-145 prostate 90.4% | K-562 leukemia 103% | MALME-3M melanoma 121% | MDA-MB-231 breast 104% | RXF 393 renal 111% | SF-268 CNS 85.4% | SF-295 CNS 98.1% | SF-539 CNS 109% | UACC-257 melanoma 99.8% | M14 melanoma 102%

CCCCc1n(Cc2ccc3ccccc3n2)cc[n+]1Cc1ccc2ccccc2n1
inactive: NCI-H226 lung 26.7% | NCI-H322M lung 41.4% | HOP-62 NSCLC 25.2% | NCI-H460 lung 16.5% | NCI-H522 lung 10% | A549/ATCC NSCLC 44.8% | 786-0 renal 56.9% | DU-145 prostate 40.8% | RXF 393 renal 20.8% | SF-268 CNS 19.9% | SF-295 CNS 25.2% | SF-539 CNS 16.3% | M14 melanoma 17.1%
active: NCI-H23 lung 4.77% | HOP-92 NSCLC 4.31% | COLO 205 colon -34.4% | K-562 leukemia 6.71% | MALME-3M melanoma -2.99% | MDA-MB-231 breast 9.88% | UACC-257 melanoma -11.9%
